# ± gives the standard deviation.
# Tests used:
# [1] = test system: MILI (PIWIL2) piRISC loaded with L1MC piRNA (26 nt); assay: pre-steady-state target cleavage rate (min^-1); guide: L1MC piRNA 5'p-UAACUAAAUACUAUGCAAGCUGUAGG; higher = faster piRNA-guided slicing of the target
# How it was run: (§1)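 Sequencing of uncleaved targets, normalised to depth and to weakly complementary targets, was the readout of this Cleave-'n-Seq assay. A transcribed, DNA-blocked target RNA library (0.1 nM) was mixed with 1 nM active affinity-purified piRISC carrying one synthetic guide, with or without 500 nM GTSF1 partner protein, in HEPES–potassium acetate buffer at 33 °C for 0–8 or 0–960 min. Three trials were pooled, k3 was capped at 0.0001 min^-1, and a burst-and-steady-state fit gave the pre-steady-state cleavage rate.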
# [2] = test system: EfPiwi piRISC loaded with L1MC piRNA (26 nt); assay: pre-steady-state target cleavage rate (min^-1); auxiliary factor: 500 nM Ephydatia muelleri Gtsf1; guide: L1MC piRNA 5'p-UAACUAAAUACUAUGCAAGCUGUAGG; MIWI and MILI are mouse PIWI proteins and EfPiwi is from a freshwater sponge; tags in brackets are library labels; higher = faster piRNA-guided slicing of the target
# How it was run: as §1
# [3] = auxiliary factor: 500 nM mouse GTSF1
# [4] = auxiliary factor: none (no GTSF1)
Sequence,"pre-steady-state target cleavage rate [1, 3]","pre-steady-state target cleavage rate [1, 4]",pre-steady-state target cleavage rate [2]
UCCUGGAUGUCGUCUGCAUAGUAUUUAGUUA,0.106 ± 0.015,0.00397 ± 0.0027,0.00907 ± 0.0032
UCCUCCUACAGGUUGCAUACUAUUUAGUUA,0.0492 ± 0.009,0.00246 ± 0.0023,0.00612 ± 0.0018
UCCUGCUACAGGUUGCAUAGUAUUUAGUUA,0.246 ± 0.011,0.013 ± 0.0028,0.0242 ± 0.0053
UCCUGGUUCAGCUUGCAUAGUUUUUAGUUA,0.0483 ± 0.013,0.0081 ± 0.0027,0.00498 ± 0.0023
UCCUGCUUCAGCAUGCAUAGUAUUUAGUUA,0.291 ± 0.015,0.0121 ± 0.0034,0.0186 ± 0.0047
UCCUGGUACAGCUGUGCAUAGUAUUUAGUUA,0.238 ± 0.019,0.0118 ± 0.0046,0.00903 ± 0.0034
UCCUGGUACAGCUUGCUUAGUAAUUAGUUA,0.128 ± 0.036,0.0116 ± 0.0032,0.00675 ± 0.0033
UCCUCCUACAGCUUGCACAGUAUUUAGUUA,0.19 ± 0.017,0.00767 ± 0.0021,0.0475 ± 0.013
UCCUGCUACAGCAUGCAUAGUUUUUAGUUA,0.114 ± 0.019,0.00396 ± 0.0036,0.00363 ± 0.0018
UCCUGGUACAGCAUGCAUUGUAUUUAGUUA,0.167 ± 0.016,0.0119 ± 0.0038,0.00628 ± 0.0022
UCCUGGAUCACCUUGGAUAGUAUUUAGUUA,0.173 ± 0.02,0.00563 ± 0.0021,0.00371 ± 0.0037
UCCUGCUACAGCUUGGAUAGUAUUUAGUAA,0.214 ± 0.032,0.00334 ± 0.0025,0.00465 ± 0.0017
UCCUGCUAGAGCUUGCAUAGUAUUAAGUUA,0.256 ± 0.033,0.00303 ± 0.0024,0.00624 ± 0.0022
UCCUCCUACAGCUUUGCAUAGUAUUUAGUUA,0.291 ± 0.017,0.00758 ± 0.0021,0.123 ± 0.036
UCCUCCUACAGCUUGCAUAGUAUUCUAGUUA,0.316 ± 0.039,0.00537 ± 0.0026,0.00344 ± 0.0019
UCCUGGUUCAGCUUGCAUAGUAUAUAGUUA,0.198 ± 0.034,0.0112 ± 0.0032,0.00607 ± 0.0027
UCCUGGAUGUCGUUGCAUAGUAUUUAGUUA [g2:g18:cont:t1A],0.164 ± 0.013,0.0106 ± 0.0029,0.00621 ± 0.0026
UCCUGGUACAGCUUGCAUAGUAUAAAGUUA,0.193 ± 0.046,0.00524 ± 0.0029,0.00482 ± 0.0022
UCCUGGAACAGGUUGCAUACUAUUUAGUUA,0.0491 ± 0.0087,0.00363 ± 0.002,0.00367 ± 0.0017
UCCUGGUACAGCUUGGAUAGUAUUUAGUUA,0.206 ± 0.024,0.0152 ± 0.0038,0.0049 ± 0.0027
UCCUGGAUCAGCUUGCACAGUAUUUAGUUA,0.157 ± 0.015,0.0116 ± 0.003,0.0672 ± 0.016
UCCUGGAUGUCGUUAGCAUAGUAUUUAGUUA,0.0539 ± 0.012,0.00456 ± 0.0029,0.00456 ± 0.0035

Sequence,"pre-steady-state target cleavage rate [1, 3]","pre-steady-state target cleavage rate [1, 4]",pre-steady-state target cleavage rate [2]
UCCUGGAACAGCUUACAUAGUAUUUAGUUA,0.223 ± 0.018,0.00953 ± 0.0027,0.0502 ± 0.012
UCCUGCUACAGGAAGCAUAGUAUUUAGUAA,0.254 ± 0.024,0.00762 ± 0.0022,0.00302 ± 0.0027
UCCUCCUACAGCUUGGAUAGUUUUUAGUUA,0.0664 ± 0.0092,0.00384 ± 0.0019,0.0265 ± 0.007
UCCUGGAACCAGCUUGCAUAGUAUUUAGUUA,0.365 ± 0.032,0.00736 ± 0.0021,0.0336 ± 0.0098
UCCUCCUACAGUUUGCAUAGUAUUUAGUUA,0.299 ± 0.013,0.00895 ± 0.0021,0.0845 ± 0.021
UCCUGGAUCUGCUUGGAUAGUAUUUAGUUA,0.165 ± 0.019,0.0102 ± 0.0026,0.0089 ± 0.0032
UCCUGGUACAGGUUGCAUUGUAUUUAGUUA,0.175 ± 0.023,0.0117 ± 0.0031,0.0047 ± 0.0018
UCCUGGUACAGCUUGCAUAGUAUUUGAGUUA,0.178 ± 0.034,0.00534 ± 0.0027,0.00306 ± 0.0023
UCCUCCUACAGCUUGCAUUGUAUUUAGUUA,0.222 ± 0.014,0.00744 ± 0.0019,0.0211 ± 0.0059
UCCUGCUACAGCUUGCAUAGUAUCUUAGUUA,0.259 ± 0.027,0.00985 ± 0.0022,0.00633 ± 0.0017
UCCUGCUACAGCAUUGCAUAGUAUUUAGUUA,0.286 ± 0.02,0.0108 ± 0.0036,0.00946 ± 0.0029
UCCUGGAACAGCUUGCAUAGUAAUUAGUUA,0.268 ± 0.022,0.00705 ± 0.0022,0.00814 ± 0.0027
UCCUGCUACAGCUGUGCAUAGUAUUUAGUUA,0.263 ± 0.025,0.0081 ± 0.0032,0.00927 ± 0.0026
UCCUGCUACACCUUGCUUAGUAUUUAGUUA,0.2 ± 0.017,0.00572 ± 0.0028,0.00903 ± 0.0035
UCCUGGAUGUGGAUGCAUAGUAUUUAGUUA,0.092 ± 0.012,0.00877 ± 0.0027,0.00943 ± 0.0037
UCCUGGUACAGCGUUGCAUAGUAUUUAGUUA,0.196 ± 0.027,0.0109 ± 0.0053,0.00749 ± 0.0028
UCCUGCUGACAGCUUGCAUAGUAUUUAGUUA,0.327 ± 0.025,0.00993 ± 0.0029,0.0486 ± 0.013
UCCUGGAUGAGCUUGCAUAGUAUUUGAGUUA,0.307 ± 0.051,0.00461 ± 0.0029,0.00491 ± 0.0024
UCCUGGAUCAGCUUGGAAAGUAUUUAGUUA,0.0767 ± 0.01,0.00552 ± 0.0021,0.00365 ± 0.0033
UCCUGGCACAGCUUGCAUAGUAUUUAGUUA,0.289 ± 0.053,0.0117 ± 0.0049,0.0252 ± 0.0092
UCCUGGAUGUGCUUGCAUAGUAUUUAAUUA,0.0357 ± 0.011,0.00315 ± 0.003,0.113 ± 0.038

# Reference: the supplement of paper PMC10338343
